Measured values as given in PubChem BioAssay AID1159580 (chemical genetic matrix, 2015).
Values joined by “and” are separate entries in the source; they are usually repeats but may differ in a detail not shown here. Identical values can stand only once. About 2,000 (36%) of roughly 5,500 compounds were called active. Another 18% or so got no clear call; they are omitted. Rule as the data show it: active = normalized growth mostly below about 0.91 (no sharp cut-off); inconclusive = no clear call, values can overlap the other calls; inactive = mostly above about 0.92. Some of the results follow.

Experiment: chemical genetic growth profiling, strain panel (AID 1159580);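 also: tested at 20 µM; growth read once vehicle control cultures reached saturation at 30 °C; 1 = growth at the plate median or of vehicle wells; lower values mean less growth of the strain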
Conditions: S. cerevisiae deletion strains, growth OD
[1] = locus YMR307W, strain GAS1, stronger effect = lower value

Measured: normalized growth

CCC1(O)CC2CN(CCc3c([nH]c4ccccc34)[C@@](C(=O)OC)(c3cc4c(cc3OC)N(C=O)C3[C@]45CCN4CC=C[C@@](CC)([C@@H](OC(C)=O)[C@]3(O)C(=O)OC)[C@H]45)C2)C1 (stereo partly specified)
inactive: locus YAL040C, strain CLN3, stronger effect = lower value 0.979 | locus YCL061C, strain MRC1 (second series), stronger effect = lower value 0.991 | locus YDR150W, strain NUM1, stronger effect = lower value 0.999 | locus YDR363W, strain ESC2, stronger effect = lower value 0.986 | locus YER002W, strain NOP16, stronger effect = lower value 1 | locus YGR078C, strain PAC10, stronger effect = lower value 0.999 | locus YGR229C, strain SMI1, stronger effect = lower value 0.983 | [1] 0.99 | locus YNL175C, strain NOP13, stronger effect = lower value 1.01 | locus YNL197C, strain WHI3, stronger effect = lower value 0.983 | locus YNL224C, strain SQS1, stronger effect = lower value 1 | locus YNL322C, strain KRE1, stronger effect = lower value 0.957 | locus YOR083W, strain WHI5 (second series), stronger effect = lower value 0.99

NC(CSCSCC(N)C(=O)O)C(=O)O (stereo unspecified)
inactive: locus YAL013W, strain DEP1, stronger effect = lower value 1.01 | locus YBR021W, strain FUR4, stronger effect = lower value 1.01 | locus YBR229C, strain ROT2, stronger effect = lower value 0.998 | locus YCL029C, strain bik1, stronger effect = lower value 0.989 | locus YDL035C, strain GPR1, stronger effect = lower value 1.02 | locus YDL074C, strain BRE1, stronger effect = lower value 1.05 | locus YDL101C, strain DUN1, stronger effect = lower value 1 | locus YDL134C, strain PPH21, stronger effect = lower value 0.988 | locus YDL185W, strain tfp1, stronger effect = lower value 1.01 | locus YDL192W, strain arf1, stronger effect = lower value 0.977 | locus YDR101C, strain arx1, stronger effect = lower value 0.999 | locus YDR162C, strain NBP2, stronger effect = lower value 1.02 | locus YDR318W, strain mcm21, stronger effect = lower value 0.981 | locus YDR388W, stronger effect = lower value 0.986 | locus YDR502C, strain sam2, stronger effect = lower value 1 | locus YEL061C, strain CIN8, stronger effect = lower value 1.02 | locus YER110C, stronger effect = lower value 0.987 | locus YER155C, strain BEM2, stronger effect = lower value 1.01 | locus YER167W, strain BCK2, stronger effect = lower value 1 | locus YGL078C, strain dbp3, stronger effect = lower value 1.01 | locus YGL086W, strain mad1, stronger effect = lower value 1 | locus YGL248W, strain PDE1, stronger effect = lower value 0.997 | locus YGR135W, strain pre9, stronger effect = lower value 0.99 | locus YGR252W, strain gcn5, stronger effect = lower value 1.11 | locus YHR030C, strain SLT2, stronger effect = lower value 1.01 and 1.04 | locus YHR079C, strain IRE1 (second series), stronger effect = lower value 0.987 | locus YHR079C, strain IRE1, stronger effect = lower value 1.04 | locus YHR094C, strain hxt1, stronger effect = lower value 0.985 | locus YHR129C, strain ARP1, stronger effect = lower value 0.995 | locus YHR200W, strain rpn10, stronger effect = lower value 0.997 | locus YIL066C, strain RNR3, stronger effect = lower value 1.01 | locus YIL073C, strain SPO22, stronger effect = lower value 1.06 | locus YIL125W, strain kgd1, stronger effect = lower value 1.01 | locus YIR030C, strain dcg1, stronger effect = lower value 0.999 | locus YJL095W, strain BCK1, stronger effect = lower value 1.01 and 1.02 | locus YJL134W, strain LCB3, stronger effect = lower value 1.01 | locus YJL168C, strain set2, stronger effect = lower value 0.982 | locus YJL187C, strain SWE1 (second series), stronger effect = lower value 1.01 | locus YJR043C, strain POL32, stronger effect = lower value 1.01 | locus YJR066W, strain TOR1, stronger effect = lower value 0.979 | locus YJR075W, strain HOC1, stronger effect = lower value 1.01 | locus YKL009W, strain mrt4, stronger effect = lower value 1.01 | locus YKL068W, stronger effect = lower value 1 | locus YKL085W, strain MDH1 (second series), stronger effect = lower value 0.998 | locus YKL085W, strain MDH1, stronger effect = lower value 0.998 | locus YKL190W, strain CNB1, stronger effect = lower value 1.01 | locus YKR001C, strain vps1, stronger effect = lower value 1.02 | locus YLR039C, strain RIC1, stronger effect = lower value 1.1 | locus YLR058C, strain SHM2, stronger effect = lower value 1 | locus YLR102C, strain apc9, stronger effect = lower value 0.979 | locus YLR113W, strain HOG1, stronger effect = lower value 1.04 | locus YLR262C, strain YPT6, stronger effect = lower value 1.12 | locus YLR268W, strain sec22, stronger effect = lower value 1.02 | locus YLR330W, strain CHS5, stronger effect = lower value 1.01 | locus YLR342W, strain FKS1 (second series), stronger effect = lower value 1.02 | locus YLR371W, strain rom2, stronger effect = lower value 0.977 | locus YLR418C, strain cdc73, stronger effect = lower value 1.01 | locus YML016C, strain PPZ1, stronger effect = lower value 1 | locus YML032C, strain rad52, stronger effect = lower value 0.992 | locus YML124C, strain tub3, stronger effect = lower value 0.99 | locus YMR078C, strain ctf18, stronger effect = lower value 0.988 | locus YMR223W, strain ubp8, stronger effect = lower value 0.994 | locus YMR263W, strain SAP30, stronger effect = lower value 1.01 | [1] 1.02 | locus YNL067W, strain RPL9B, stronger effect = lower value 1 | locus YNL153C, strain GIM3, stronger effect = lower value 1 | locus YNL183C, strain NPR1, stronger effect = lower value 0.983 | locus YNL233W, strain BNI4, stronger effect = lower value 1.02 | locus YNL250W, strain rad50, stronger effect = lower value 1.02 | locus YNL271C, strain bni1, stronger effect = lower value 1.01 | locus YNL298W, strain CLA4, stronger effect = lower value 1 | locus YNL307C, strain MCK1, stronger effect = lower value 0.987 | locus YNR052C, strain pop2, stronger effect = lower value 0.999 | locus YOL012C, strain htz1 0.928 | locus YOL147C, strain pex11, stronger effect = lower value 0.991 | locus YOR061W, strain CKA2, stronger effect = lower value 1.01 | locus YOR069W, strain VPS5, stronger effect = lower value 1.01 | locus YOR136W, strain idh2, stronger effect = lower value 0.996 | locus YOR144C, strain elg1, stronger effect = lower value 0.984 | locus YOR184W, strain ser1, stronger effect = lower value 0.995 | locus YOR231W, strain MKK1, stronger effect = lower value 1.04 | locus YOR316C, strain cot1, stronger effect = lower value 0.98 | locus YPL256C, strain CLN2, stronger effect = lower value 1.02 | locus YPR119W, strain clb2, stronger effect = lower value 0.987 | locus YPR141C, strain kar3, stronger effect = lower value 0.997 | locus YPR163C, strain tif3, stronger effect = lower value 0.999 | locus YPR167C, strain met16, stronger effect = lower value 0.988 | strain wtn01, stronger effect = lower value 1.04
